A selection: hits, their analogues and other compounds. The true share with any hit is near 32%.
CYP2C9 inh: blockers of cytochrome P450 2C9 activity – biochemical, luminescence, ADME assay, primary screen; 20% of 96,000 active; P11712; inhibition, % at 5 µM; AID 777, 2007; CYP2C9 Supersomes, luciferin-H conversion;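 active = blocking of liver enzyme CYP2C9 beyond about 50% at 5 µM, limit read from the data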
Target sequence (P11712 whole entry, looked up): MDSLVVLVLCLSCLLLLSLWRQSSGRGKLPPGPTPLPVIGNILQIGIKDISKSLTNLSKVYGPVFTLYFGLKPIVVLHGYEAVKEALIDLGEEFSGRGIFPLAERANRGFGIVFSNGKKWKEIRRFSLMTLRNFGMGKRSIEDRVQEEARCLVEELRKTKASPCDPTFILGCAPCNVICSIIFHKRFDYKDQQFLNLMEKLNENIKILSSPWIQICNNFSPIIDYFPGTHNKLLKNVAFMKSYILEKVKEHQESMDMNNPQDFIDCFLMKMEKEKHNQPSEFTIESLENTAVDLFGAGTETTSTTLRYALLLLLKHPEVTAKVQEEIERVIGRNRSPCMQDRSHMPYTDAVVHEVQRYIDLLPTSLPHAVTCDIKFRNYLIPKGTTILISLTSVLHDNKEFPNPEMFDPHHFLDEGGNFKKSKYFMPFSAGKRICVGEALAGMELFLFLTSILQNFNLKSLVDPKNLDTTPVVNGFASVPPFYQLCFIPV
CYP2C19 inh: blockers of cytochrome P450 2C19 activity – biochemical, luminescence, ADME assay, primary screen; P33261; CYP2C19 Supersomes, luciferin-H EGE luminescence, 30 min; inhibition, % at 5 µM; 21% of 96,000 active;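 active = CYP2C19 inhibition above a set limit at 5 µM in the primary screen, cut at about 50% in these data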
CYP2C19 activ: human CYP2C19 activators, primary screen, biochemical, luminescence; Cytochrome P450 2C19 (Homo sapiens), P33261; recombinant CYP2C19, luciferin-H EGE luminescence; hits give high values; 0 = fully inhibited enzyme, 1 = untreated enzyme; activation factor at 5 µM; 96,000 tested, under 10 active; AID 1025, 2008;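 active = activation factor of at least 2 at 5 µM in the primary screen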
CYP2C9 activ: human CYP2C9 activators, primary screen, biochemical, luminescence; recombinant CYP2C9, luciferin-H conversion; hits give high values; factor 1 = untreated enzyme, 0 = blocked; activation factor at 5 µM; 1.4% of 96,000 active; AID 1024, 2008;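 active = activation factor of 2 or more for CYP2C9 at a 5 µM dose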
PostGolgi ctrl: growth inhibition of yeast control strain, primary screen, counter-screen for post-Golgi transport modulator project; efflux-deficient yeast background strain, growth absorbance A615, 16 h; inhibition, % at 10 µM; 5% of 98,000 active
PostGolgi yeast: phenotypic screen on post-Golgi transport, primary screen; 0.9% of 98,000 active; post-Golgi transport phenotypic cell assay; AID 739, 2007; inhibition, % at 10 µM;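 also: yeast cells grown in 1536-well plates; yeast grown about 18 h at 30C before absorbance read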
Each line names hits and unclear results; the compound was inactive in the other large screens. Rule as the data show it, unless noted: active = inhibition above about 30%; inactive = the rest.

NCCCCCc1nnc(SCc2ccc(Cl)cc2Cl)o1	CYP2C19 inh 61.4
CN1CCC(=NNC(=O)C(=O)NC(C)(C)C)CC1	CYP2C9 inh 55
CNS(=O)(=O)c1cccc(C(=O)OCC(=O)c2cc(C)n(-c3ccc4c(c3)OCO4)c2C)c1	CYP2C9 inh 68, CYP2C19 inh 62
COc1ccc(NC(=O)C2=C(C)C(=O)OC23CCC(C)CC3)cc1Cl (stereo not drawn)	none
O=C(NCc1ccccc1Cl)C1CCN(S(=O)(=O)N2CCCCC2)CC1	none
CCOc1cc(C2CC(=O)Nc3cc(C)c(C)cc32)ccc1O (stereo not drawn)	CYP2C9 inh 84, CYP2C19 inh 87
CC(Sc1ccsc1[N+](=O)[O-])C(=O)NCCc1ccc(Cl)cc1 (stereo not drawn)	CYP2C9 inh 70, CYP2C19 inh 57, PostGolgi ctrl 34, PostGolgi yeast 70
CCCCCNc1nc(-c2ccccc2)cs1	CYP2C9 inh 64, CYP2C19 inh 76
O=C(CNS(=O)(=O)c1ccc2ccccc2c1)OCC(=O)c1ccc(Br)s1	CYP2C9 activ 2.3
Cc1cccc(NC(=O)CS(=O)(=O)Cc2ccccc2)n1	none
Cn1nnnc1SCCNCc1ccccc1F	CYP2C19 inh 79.0
COC(=O)c1ccc(OC)c(CSc2nnc(COc3cccc(C)c3)o2)c1	CYP2C9 inh 89.9, CYP2C19 inh 96.0
O=C(NC1CCCCC1)c1sc(=S)n2c1[nH]c(=O)c1ccccc12	CYP2C9 inh 95, CYP2C19 inh 72, PostGolgi ctrl 56
Cc1nc(CSc2ccc(Cl)cc2)cc(NCc2ccccc2)n1	CYP2C9 inh 91, CYP2C19 inh 85
COc1ccccc1OCCc1nnc(N)s1	none
COc1cccc(C(=O)Nc2nc3c(c(=O)[nH]2)CCCC3)c1	none
Cc1ccc(C)c(N(CC(=O)NC2CCCC2)C(=O)c2oc(C(C)(C)C)cc2C)c1	none
COC(=O)n1c(SC)nc2ccccc21	none
COc1ccc2nc(SCC(=O)Nc3ccccc3C#N)[nH]c2c1	CYP2C9 inh 67
c1cnc(N2CC[N+]3(CCCC3)CC2)nc1	none
COCc1cc(=O)n2c(-c3ccc(C)cc3)n[nH]c2n1	none
CN(C)/C=C/C(=O)c1nnn(C2CCCCC2)c1NC1CCCCC1	PostGolgi ctrl 31
O=c1c2ccccc2sn1-c1cc(S(=O)(=O)N2CCOCC2)ccc1N1CCCC1	CYP2C9 inh 79
Cc1cc(Br)ccc1NC(=O)CCN1C(=O)c2ccncc2C1=O	PostGolgi ctrl 33
Cc1nnc(SCC(=O)c2c(N)n(C)c(=O)n(C)c2=O)n1Cc1ccccc1	none
COc1cccc2cc(-c3nnc(SCC(=O)Nc4nc(C)cs4)n3C)oc12	none
COc1ccc(C(=O)/C=C(\C)Nc2ccc3c(c2)OCO3)cc1	none
O=C(O)Cn1c(SCc2ccccc2)nc2ccccc21	none
CC1S/C(=C(\C#N)C(N)=O)N(c2ccc(F)cc2)C1=O (stereo not drawn)	none
COc1ccccc1CNC(=O)/C=C/c1cc2c(cc1Br)OCO2	none
Cc1ccc(-c2nnc(N(C)C(=O)c3ccncc3)s2)cn1	CYP2C9 inh 85
Cc1ccc(OCCn2c(CCCO)nc3ccccc32)cc1	CYP2C19 inh 58.6
CC(/C=N\NC(=O)Cn1c(C)nc2ccccc21)=C\c1ccccc1	none
Cc1cccc(N2C(=O)C3C4CC(C(Br)C4Br)C3C2=O)n1 (stereo not drawn)	none
C=CCSc1nnc(-c2cc3c(C(F)(F)F)nn(C)c3s2)n1C	none
Cc1ccc(N(C(=O)C2CCCC2)C2C=CS(=O)(=O)C2)cc1 (stereo not drawn)	PostGolgi ctrl 38.6
CC12CC(NC(=O)N1c1ccc(C(=O)N3CCN(c4ccc(F)cc4)CC3)cc1)c1ccccc1O2 (stereo not drawn)	none
CCc1nc(N2CCN(C(=O)c3ccco3)CC2)c2oc3ccccc3c2n1	CYP2C9 inh 91.8, CYP2C19 inh 94.7
COc1ccc(C(=O)CSc2nnnn2Cc2ccccc2)cc1	CYP2C19 inh 60
COCCCNC(=O)c1cccc(C(=O)NCCCOC)c1	PostGolgi ctrl 41.4
O=C(COC(=O)C1=COCCO1)Nc1ccc(Oc2ccccc2)cc1	CYP2C9 inh 90, CYP2C19 inh 82
CC(=O)c1c(C)[nH]c(C(=O)CSc2nnc(CN3CCCCCC3=O)n2-c2ccccn2)c1C	none
COc1ccc(CNC(=O)c2cccc(N(C)C)c2)cc1	none
COc1ccc(C)cc1NC(=O)NCCC1=CCCCC1	CYP2C19 inh 83.0
O=[N+]([O-])c1ccc2nc(/C=C/c3ccc(Cl)cc3)[nH]c2c1	PostGolgi ctrl 75, PostGolgi yeast 47
Cn1cccc1-c1nc2ccc(NC(=O)c3ccc([N+](=O)[O-])cc3)cc2[nH]1	none
CC12CCC(C(=O)N(Cc3ccccc3)Cc3ccccc3)(OC1=O)C2(C)C (stereo not drawn)	PostGolgi ctrl 38
COc1ccccc1CN(C(=O)Cc1cccs1)C(C(=O)NC1CCCC1)c1ccncc1 (stereo not drawn)	CYP2C19 inh 76.9
CCC(=O)Nc1ccccc1C(=O)OCC(=O)c1ccc2ccccc2c1	CYP2C9 inh 69, CYP2C19 inh 90
O=C(Cc1cccc2ccccc12)Nc1ccccc1C(=O)O	CYP2C9 inh 87
COc1ccc(-c2nc3n(n2)C(c2ccncc2)C(C(N)=O)=C(C)N3)cc1 (stereo not drawn)	none
CC(C)COC(=O)Nc1nnc(SCc2ccccc2F)s1	none
Cc1ccc2c(c1)[nH]c1c(N3CCN(Cc4ccccc4)CC3)ncnc12	CYP2C9 inh 64.9
O=C(Oc1c(Cl)cc(Cl)c2cccnc12)c1ccco1	PostGolgi ctrl 31
COC(=O)c1sc(NC(=O)C2CCCO2)c(C(=O)OC)c1C (stereo not drawn)	CYP2C19 inh 51
COc1cccc(NC(=O)C(NCC2CCCCC2)c2ccccc2)c1 (stereo not drawn)	CYP2C9 inh 77, CYP2C19 inh 79
CC(C)N=C(Nc1ccc(Cl)cc1)c1cccnc1	none
O=C(Nc1ccccc1N1CCCCC1)c1ncoc1-c1ccc(F)cc1	none
O=C(CN1CCOc2ccccc21)NCc1ccco1	none
Cn1c2c(c(=O)n(C)c1=O)C(C(F)(F)F)(C(F)(F)F)N=C(c1ccccc1Cl)N2	CYP2C9 inh 73.0, PostGolgi yeast 31.0
COc1ccc(S(=O)(=O)CCC(=O)NC2CCCCC2)cc1	none
COC(=O)c1nnn(-c2nonc2N)c1-c1cccs1	none
Cc1cc(NC(=O)CCCSc2nc(-c3ccco3)cc(C(F)(F)F)n2)no1	none
O=C(Cn1nnc(-c2ccccc2)n1)OCc1ccccc1	none
CC1CC1C(=O)OCC(=O)NCc1ccc(Cl)cc1Cl (stereo not drawn)	CYP2C19 inh 99.5

Screens (PubChem)
